Source: PubChem (National Center for Advancing Translational Sciences (NCATS))
IMPase inh: qHTS Assay for Identifying the Cell-Membrane Permeable IMPase Inhibitors; 120,000 tested, under 10 active; Inositol monophosphatase 1 (Rattus norvegicus), P97697; inhibition (IP1 accumulation), % at 46.1 µM; AID 901, 2007; CHO-M1 cells, IP1 accumulation, HTRF TR-FRET ratio; active = well fitted curve in the direction sought with a large enough effect in the signal ratio, not every such curve was filed as active; inconclusive = small, poorly fitted or top-dose-only effect, or a change in a side signal; inactive = no such curve, though single readings can be large or run the other way; the % refers to the signal ratio;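 also: cells stimulated with carbachol in lithium chloride buffer; plate controls were DMSO basal wells for no effect and reference inhibitor wells for full effect; higher means more IMPase inhibition seen as more IP1 and lower FRET ratio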
Target sequence (P97697 whole entry, looked up): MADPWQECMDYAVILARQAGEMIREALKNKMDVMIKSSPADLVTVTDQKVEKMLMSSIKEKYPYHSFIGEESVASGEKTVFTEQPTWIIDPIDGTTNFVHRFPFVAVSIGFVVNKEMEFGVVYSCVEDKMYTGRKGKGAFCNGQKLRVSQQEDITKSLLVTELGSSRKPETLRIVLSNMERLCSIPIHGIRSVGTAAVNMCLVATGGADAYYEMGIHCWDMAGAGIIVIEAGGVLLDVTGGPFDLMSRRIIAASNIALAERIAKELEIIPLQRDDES
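Seeded CHO-M1 cells were dosed with compound at up to 46 uM, stimulated with carbachol for 30 min, then lysed in IP-One detection reagents. Higher IP1 lowers the TR-FRET signal.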
IMPase Li cell: qHTS Assay for Identifying the Cell-Membrane Permeable IMPase Inhibitors: Potentiation with Lithium; CHO-M1 cells, IP1 TR-FRET (IP-One), carbachol + lithium; Potency, µM (titrated, usually from 59.4 µM), for inactives: at the top dose activity, negative = IMPase inhibition, most hits filed as inhibitors; AID 1457, 2008; 210,000 compounds, 0.35% hits; active = well fitted curve in the direction sought with a large enough effect; inconclusive = small, poorly fitted or top-dose-only effect, or another doubt; inactive = no such curve, though single readings can be large; an effect the other way counts as inactive or inconclusive;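 also: IP1 builds up when IMPase is blocked and the TR-FRET signal falls; potency is read from the fitted curve at half-maximal effect; plate controls were basal vehicle for no effect and high inhibitor control for full effect; nearly all actives have a fitted effect of over 50% in size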
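CHO cells stably expressing M1 receptor (2000/well, cultured 16–30 h) treated 30 min at 37C with compound plus low lithium. Cytosolic IP1 by TR-FRET (665/620 ratio and 620 channel) after 10 min lysis; AC50 by Hill fit.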
ALDH1A1 inh: qHTS Assay for Inhibitors of Aldehyde Dehydrogenase 1 (ALDH1A1); Aldehyde dehydrogenase 1A1 (Homo sapiens), P00352; Purified ALDH1A1, NADH fluorescence, propionaldehyde substrate; Potency, µM (doses to about 75.3 µM), without a hit: top-dose activity, negative = inhibition, actives largely listed as inhibitors; 220,000 compounds, 7.3% hits;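 also: potency is read from the fitted curve at half-maximal effect; plate controls were no enzyme wells and a reference inhibitor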
Target sequence (P00352 whole entry, looked up): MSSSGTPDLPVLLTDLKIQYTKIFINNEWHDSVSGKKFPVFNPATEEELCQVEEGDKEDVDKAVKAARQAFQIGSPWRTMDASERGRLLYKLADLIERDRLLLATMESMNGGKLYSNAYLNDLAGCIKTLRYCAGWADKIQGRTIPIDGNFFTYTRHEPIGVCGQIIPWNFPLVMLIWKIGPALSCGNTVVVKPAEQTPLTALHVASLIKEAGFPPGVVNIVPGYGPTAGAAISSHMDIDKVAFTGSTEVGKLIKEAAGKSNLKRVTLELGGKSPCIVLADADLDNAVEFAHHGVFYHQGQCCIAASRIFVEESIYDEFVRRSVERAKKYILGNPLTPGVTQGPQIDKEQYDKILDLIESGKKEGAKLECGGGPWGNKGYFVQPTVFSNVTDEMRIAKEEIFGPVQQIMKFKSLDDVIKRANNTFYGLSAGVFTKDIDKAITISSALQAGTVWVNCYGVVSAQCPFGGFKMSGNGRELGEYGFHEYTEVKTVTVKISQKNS
NPSR antagonist: qHTS Assay for Antagonists of the Neuropeptide S Receptor: cAMP Signal Transduction; Q6W5P4; CHO-NPSR cells, cAMP TR-FRET, antagonist mode; Potency, µM (doses to about 38.3 µM), inactives show top-dose activity change, negative = inhibition, usual class: inhibitors; 220,000 compounds, 1% hits; AID 1461, 2008; active = well fitted curve in the direction sought with a large enough effect; inconclusive = small, poorly fitted or top-dose-only effect, or another doubt; inactive = no such curve, though single readings can be large; an effect the other way counts as inactive or inconclusive; also: potency is read from the fitted curve at half-maximal effect; nearly all actives have a fitted effect of over 50% in size
HPGD block: qHTS Assay for Inhibitors of HPGD (15-Hydroxyprostaglandin Dehydrogenase) | 15-hydroxyprostaglandin dehydrogenase [NAD(+)] (Homo sapiens), P15428 | purified HPGD, NADH fluorescence kinetic, PGE2 substrate | Potency, µM, inactives show top-dose activity change, negative = inhibition, hits mostly inhibitors | 150,000 compounds, 4.3% hits | AID 894, 2007; also: potency is read from the fitted curve at half-maximal effect
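NADH formation kinetics: reaction with 30 uM PGE2 and 1 mM NAD+ (final), 20 nM enzyme, Tris-HCl pH 8 with Tween 20, after 15 min compound preincubation at room temperature. Fluorescence change, last versus first of five reads.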
PNC inhibitor: High Content Assay for Compounds that inhibit the Assembly of the Perinucleolar Compartment. PC3M PTB-GFP, PNC prevalence imaging, 16 h; stronger effect = lower value. activity change (PNC), negative = inhibition, % at 10 µM. 140,000 compounds, 3.1% hits. AID 2417, 2010;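 active = readout at or below -70, meaning at least 70% loss of cells showing the perinucleolar compartment, a nuclear body marking cancer cells; inconclusive = readout between -30 and a set limit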;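 also: plate controls were DMSO wells for no effect and camptothecin positive control wells for full effect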
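Read-out is percentage of cells bearing a perinucleolar compartment, from automated 20x imaging of fixed, Hoechst-stained PC3M PTB-GFP cells. Cells were seeded 4 h, then exposed 16 h to compound (23 nl of library stock) in duplicate plates.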
* hit, by the source's call; i = inactive; ? = inconclusive; . = not tested or not shown; [ ] = remark or other dose. Shown are actives, neighbours in structure and some others; about 11% of the full set was active somewhere. Unless noted, calls follow the shape of the dose curve; as a rule, active = well fitted inhibition curve with a large enough effect (not every such curve was filed as active); inconclusive = small, poorly fitted or top-dose-only effect, or another doubt; inactive = no such curve, though single readings can be large or run the other way. Unless noted, % is scaled to controls: 0 for no effect and ±100 for the full control effect.

SMILES	IMPase inh	IMPase Li cell	ALDH1A1 inh	NPSR antagonist	HPGD block	PNC inhibitor
CC(C)(C)C(=O)Nc1sc2c(c1C#N)CCCCC2	-7.9	3.0%	-1.6%	-3.9%[46.1 µM]	-16.0%	31.6
Cc1c(NC(=O)c2ccc3c(c2)C(=O)N(Cc2ccco2)C3=O)cccc1C(=O)O	.	7.5%	?	18.0%	.	.
CC(=O)N1C(=O)/C(=C2\SC(=S)N(NS(=O)(=O)c3ccc(C)cc3)C2=O)c2ccccc21	.	2.0%	12.6µM*	22.9%	.	.
CC(C)(C)NC(=O)[C@@H]1CC[C@@H]2[C@@H]3CC[C@@H]4NC(=O)C=C[C@@]4(C)[C@H]3CC[C@]21C	-6.0[20.6 µM]	-1.1%	-14.9%[20.9 µM]	.	-5.5%	.
CCOP(=O)(Nc1ccc2oc(=O)c3ccccc3c2c1)OCC	.	.	.	7.7%	.	.
O=c1nc2s/c(=C\c3ccc(-c4ccccc4[N+](=O)[O-])o3)c(=O)n2nc1-c1ccccc1	.	4.3%	?	-9.9%	7.94µM*	?
CC(=O)Nc1c(C(=O)N2CCCCCC2)cnn1-c1ccccc1Cl	0.9	4.3%	3.0%	20.3%	14.1µM*	121.2
Cc1[nH]n(-c2ccccc2)c(=O)c1C=Nc1cccc2cccnc12	.	1.9%	-10.3%	-4.9%	-19.3%	-14.4
COc1ccccc1C(=O)NCCC(=O)Nc1cccnc1	.	.	0.6%	-10.7%	.	.
O=C(CSc1nnc(SCc2cccc3ccccc23)s1)c1ccc2c(c1)OCO2	-5.7	4.1%[38.3 µM]	0.398µM*	-3.0%[46.1 µM]	?	7.2
O=C(NC1CCCCC1)c1ccc(N2CCCC2=O)cc1	19.3	-18.4%[38.3 µM]	3.9%	-20.4%[46.1 µM]	8.91µM*	-27.6
COC1(OC)N=C(N)C2(C#N)C(c3cccc(Oc4ccccc4)c3)C12C#N (configuration not stated)	-4.9	32.2%[38.3 µM]	22.4µM*	-8.0%[46.1 µM]	-16.6%	35.7
C=CCOC(=O)C1=C(C)Nc2nnnn2C1c1ccc(OC)cc1OC (configuration not stated)	-9.0	1.0%[38.3 µM]	?	-13.2%[46.1 µM]	-4.9%	57.7
O=C(Nc1nnc(-c2ccco2)o1)c1cccc(N2C(=O)CCC2=O)c1	.	-15.6%	28.2µM*	13.4%	.	.
CN(C)CCN(C)Cc1ccc2c(c1)Cc1ccccc1-2	16.0	26.6%[38.3 µM]	11.2µM*	?	-15.2%	29.7
Cc1cc(C)cc(NC(=S)/C(=C(\[O-])c2ccc(Cl)cc2Cl)[n+]2ccc(C(C)(C)C)cc2)c1	.	.	.	-29.4%	.	.
COc1cccc(/C(O)=C2/C(=O)C(=O)N(CCN3CCOCC3)C2c2cccnc2)c1 (configuration not stated)	8.7	-13.5%[38.3 µM]	3.55µM*	-10.4%[46.1 µM]	-25.8%	-17.5
CCCOc1cccc(C2/C(=C(/O)c3ccc(OC)cc3)C(=O)C(=O)N2CCN(C)C)c1 (configuration not stated)	-19.3	?	15.8µM*	10.5%[46.1 µM]	-8.1%	23.7
Fc1ccc(NC(=S)Nc2cccnc2)cc1	.	-1.9%	-4.4%	15.2%	.	.
CN(c1ncc(C(F)(F)F)cc1Cl)n1cc(C(=O)O)c2ccccc2c1=O	-3.1	0.3%[38.3 µM]	3.3%	-1.5%[46.1 µM]	0.2%	-3.9
Clc1ccc(Nc2ccc(NCc3ccccc3)nn2)cc1	.	3.7%	-9.8%	-27.8%	5.62µM*	3.1
Cc1cc(C=NCCCO)c(C)n1-c1cc(Cl)ccc1Cl	.	2.5%	3.55µM*	4.7%	.	.
O=c1c(O)cccc2cc(O)c(O)c(O)c12	.	35.4%	8.91µM*	27.9%	5.01µM*	.
Cc1c(N=Cc2ccc(Cl)o2)c(=O)n(-c2ccccc2)n1C	3.9	-9.0%[38.3 µM]	-13.1%	-9.1%[46.1 µM]	-0.2%	?
CCOC(=O)C1=C(CSc2nc(C)cc(C)c2C#N)OC(N)=C(C#N)C1c1ccccc1 (configuration not stated)	1.6	14.3%[38.3 µM]	10µM*	?	?	17.3
SMILES	IMPase inh	IMPase Li cell	ALDH1A1 inh	NPSR antagonist	HPGD block	PNC inhibitor
COc1ccc(NS(=O)(=O)c2ccc3oc4ccccc4c3c2)cn1	10.9	21.9%[38.3 µM]	8.91µM*	-15.5%[46.1 µM]	22.4µM*	-13.8
CC1CCN(C(=O)Cn2cc(C(=O)C3CC3)c3ccccc32)CC1	-2.6	9.7%	-4.6%	-5.1%	-2.5%	-103.4*
C=CCNC(=O)c1sc(=S)n(-c2ccc(C(=O)OCC)cc2)c1N	5.0	3.5%[38.3 µM]	12.6µM*	-6.5%[46.1 µM]	15.8µM*	23.4
CCN(C(=O)COC(=O)c1ccccc1SCC(=O)NC1CCCCCCC1)C1CCS(=O)(=O)C1 (configuration not stated)	.	6.5%	?	-8.2%	?	-112.4*
CCOC(=O)c1sc2ncn(/N=C/N(C)C)c(=O)c2c1C	-3.6	8.7%[38.3 µM]	0.3%	-2.2%[46.1 µM]	-11.6%	-86.4*
Cc1ccc(/C=C/C2=Cc3c(sc(NC(=O)CSc4n[nH]c(N)n4)c3C#N)C(C)(C)C2)o1	-5.1	11.5%[38.3 µM]	0.794µM*	-25.3%[46.1 µM]	?	-3.1
COc1ccc(-c2cc(C(=O)Oc3ccc([N+](=O)[O-])cc3)c3ccccc3n2)cc1	?	10.8%[38.3 µM]	?	-0.2%[46.1 µM]	?	?
Cc1c(NC(=O)CN2CCCC(C)C2)ccc2nsnc12 (configuration not stated)	.	6.8%	5.6%	5.2%	.	.
Cc1cccc(N(C(=O)Nc2ccccc2)C2=NCC(C)S2)c1 (configuration not stated)	6.4	-0.8%[38.3 µM]	-2.7%	-7.6%[46.1 µM]	17.8µM*	9.1
C=CCn1c(COC)nnc1SCC(=O)c1ccc(F)cc1	-1.4	29.6%[38.3 µM]	11.2µM*	0.9%[46.1 µM]	-23.2%	?
Cc1cc(C(=O)OCC(=O)c2ccc(Br)s2)no1	?	6.31µM*	?	?	?	-19.1
COc1ccc(CNC(=O)CCSCc2ccccc2Cl)c(OC)c1	9.3	5.4%	?	-1.3%[46.1 µM]	-24.2%	6.0
COc1ccc(-c2cc(N)n(S(=O)(=O)c3ccc(C)cc3)n2)c(OC)c1	7.0	5.4%[38.3 µM]	?	-18.0%[46.1 µM]	-14.6%	-91.4*
OC1CCCN(c2c3c(nc4cc(-c5cccc(Cl)c5)nn24)CCC3)C1 (configuration not stated)	1.9	23.5%	?	-23.5%[46.1 µM]	i	187.6
Cc1c(C(=O)OC2CCCCCC2)[nH]c2c1C(=O)CC(c1ccc(N(C)C)cc1)C2 (configuration not stated)	-1.1	.	.	.	.	.
Cc1ccc(C2NC(=O)NC(O)(C(F)(F)F)C2C(=O)c2ccccc2)o1 (configuration not stated)	-5.3	11.1%	8.91µM*	-10.5%[46.1 µM]	-9.2%	-26.4
